# PubChem BioAssay
# Activity calls are given as the source filed them.
# Columns and labels:
# Albumin (Bos taurus) = Albumin (Bos taurus) (UniProt P02769); assay: compounds binding labelled BSA control protein – biochemical, small-molecule microarray, Alexa647 label, 635/667 nm fluorescence, artefact control for SMM control protein annotation, profiling panel (AID 1118); settings: BSA-A647 binding, fluorescence 635 nm, higher = more signal;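 also: score merges 667 nm emission intensity and signal-to-noise per printed compound spot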
# [1] = probe aXIP binding to arrayed compounds – biochemical, NeuroSMM set, 635/667 nm fluorescence, primary screen (AID 1119); settings: small-molecule microarray, higher = more signal, called active from +8 up or from −8 down;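 also: probe is the protein aXip251-270 applied at 1 µg/mL to compound-printed slides; binding of probe to printed compounds measured as 667 nm fluorescence plus signal to noise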
# [2] = probe aNOTCH3 binding on compound microarray – biochemical, small-molecule microarray, 635/667 nm fluorescence, primary screen (AID 1120); settings: higher = more signal;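 also: probe is a biotin-tagged antibody raised against NOTCH3 rather than NOTCH3 protein; score merges spot fluorescence near 667 nm with spot signal to noise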
# [3] = probe aNOTCH2 binding on compound microarray – biochemical, small-molecule microarray, 635/667 nm fluorescence, primary screen (AID 1121); settings: higher = more signal;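 also: score merges feature fluorescence read at 667 nm with its signal to noise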
# [4] = target: Carbonic anhydrase 2 (Homo sapiens) (UniProt P00918); assay: compounds binding carbonic anhydrase 2 – biochemical, small-molecule microarray, Alexa647-labelled CAII, profiling panel (AID 1122); settings: CAII-A647 binding fluorescence, higher = more signal
# [5] = COS7 lysate on small-molecule microarray, probe aHis, 635 nm (AID 1123); settings: COS7 cell lysate, fluorescence, higher = more signal;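 also: z-score combines 667nm fluorescence intensity with signal-to-noise per printed compound spot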
# [6] = probe aLAP1 signal on lysate-treated microarray – cell lysate, small-molecule microarray, COS7 lysate, primary screen (AID 1124); settings: probe aLAP1, fluorescence, higher = more signal;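 also: lysate comes from COS7 cells expressing LAP1 and is applied at 0.3 µg/mL; score merges spot fluorescence near 667 nm with signal-to-noise over triplicate slides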
# Sam68 (KHDRBS1) = assay: compounds binding KHDRBS1 protein – biochemical, small-molecule microarray, 635 nm fluorescence, primary screen (AID 1125); settings: higher = more signal;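 also: score merges 667 nm channel intensity with signal to noise over triplicate slides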
# [7] = test system: Chordin-like protein 2 (CHRDL2); assay: compounds binding chordin-like 2 – biochemical, small-molecule microarray, 635 nm fluorescence, primary screen (AID 1126); settings: fluorescence 635 nm, higher = more signal;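 also: printed compound slides probed with Chrdl2 protein at 4 µg/mL for 1 h at 4 C; score merges 667 nm emission intensity with signal to noise over three replicate slides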
# [8] = target: Concanavalin-A (Canavalia ensiformis) (UniProt P02866); assay: compounds binding concanavalin A lectin – biochemical, small-molecule microarray, Alexa647 label, 635 nm, artefact control for SMM control protein annotation, primary screen (AID 1127); settings: ConA-A647 binding fluorescence, higher = more signal;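 also: z combines 667 nm emission intensity with signal-to-noise across three replicate slides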
# [9] = compounds binding Alexa647 anti-His antibody – biochemical, small-molecule microarray, 635 nm fluorescence, artefact control for SMM control protein annotation, primary screen (AID 1128); settings: higher = more signal;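 also: score merges feature fluorescence with signal-to-noise for each printed compound spot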
# [10] = test system: Human papillomavirus type 1a E7 protein (residues 1-88); assay: HPV1a E7 small-molecule binders, primary screen, biochemical, small-molecule microarray, residues 1-88, 635 nm (AID 1129); settings: small-molecule microarray binding, fluorescence 635 nm; higher = more signal
# [11] = target: Focal adhesion kinase 1 (Homo sapiens) (UniProt Q05397); assay: PTK2 protein binding on printed compound slides – biochemical, small-molecule microarray, 635/667 nm fluorescence, BSA, DTT, primary screen (AID 1130); settings: 635 nm fluorescence, higher = more signal;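 also: composite of spot emission at 667 nm and signal to noise over triplicate slides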
# [12] = test system: Fibrinogen (Alexa647-labelled); assay: Alexa647-fibrinogen binding to printed small molecules – biochemical, small-molecule microarray, 635/667 nm fluorescence, artefact control for SMM control-protein annotation, profiling panel (AID 1131); settings: fibrinogen-A647 binding fluorescence, higher = more signal;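 also: z-score merges 667 nm fluorescence with per-spot signal-to-noise over triplicate slides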
# [13] = target: Follistatin (Homo sapiens) (UniProt P19883); assay: FST protein binding to printed compounds – biochemical, small-molecule microarray, 635/667 nm fluorescence, primary screen (AID 1132); settings: 635 nm fluorescence, higher = more signal
# [14] = target: Fibroblast growth factor 2 (Homo sapiens) (UniProt P09038); assay: basic fibroblast growth factor binding to printed compounds – biochemical, small-molecule microarray, 635/667 nm fluorescence, primary screen (AID 1133); settings: FGF2, fluorescence 635/667, higher = more signal
# [15] = JC-1 mitochondrial potential readout, lung cancer cells – cell-based, A549, JC-1 fluorescence, basal, 24 h, 100 nL, profiling panel (AID 1138); settings: higher = more signal;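 also: A549 lung adenocarcinoma cells under basal conditions with no added stimulus; test concentration not given here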
# Lefty1 = Lefty1 protein binding to printed compounds – biochemical, small-molecule microarray, 635/667 nm fluorescence, primary screen (AID 1139); settings: fluorescence 635/667, higher = more signal
# [16] = test system: wheat germ agglutinin (Triticum aestivum), Alexa647-labelled; assay: Alexa647-WGA lectin binding to printed small molecules – biochemical, small-molecule microarray, 635/667 nm fluorescence, artefact control for SMM control-protein annotation, profiling panel (AID 1140); settings: WGA-A647 binding, 635 nm fluorescence, higher = more signal;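 also: score merges 667 nm feature emission with signal to noise over triplicate slides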
# [17] = target: Luciferin 4-monooxygenase (Photinus pyralis) (UniProt P08659); assay: inhibition of purified Photinus pyralis luciferase – biochemical, luminescence, purified enzyme, 2006 set, primary screen (AID 1141); settings: purified firefly luciferase, SteadyGlo luminescence, 30 min; higher = more signal, called active from +8 up or from −8 down;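 also: cell-free assay with purified firefly luciferase at 100 ng per well in PBS; test concentration not given here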
# Sequence of Luciferin 4-monooxygenase (Photinus pyralis) (P08659 whole entry, looked up): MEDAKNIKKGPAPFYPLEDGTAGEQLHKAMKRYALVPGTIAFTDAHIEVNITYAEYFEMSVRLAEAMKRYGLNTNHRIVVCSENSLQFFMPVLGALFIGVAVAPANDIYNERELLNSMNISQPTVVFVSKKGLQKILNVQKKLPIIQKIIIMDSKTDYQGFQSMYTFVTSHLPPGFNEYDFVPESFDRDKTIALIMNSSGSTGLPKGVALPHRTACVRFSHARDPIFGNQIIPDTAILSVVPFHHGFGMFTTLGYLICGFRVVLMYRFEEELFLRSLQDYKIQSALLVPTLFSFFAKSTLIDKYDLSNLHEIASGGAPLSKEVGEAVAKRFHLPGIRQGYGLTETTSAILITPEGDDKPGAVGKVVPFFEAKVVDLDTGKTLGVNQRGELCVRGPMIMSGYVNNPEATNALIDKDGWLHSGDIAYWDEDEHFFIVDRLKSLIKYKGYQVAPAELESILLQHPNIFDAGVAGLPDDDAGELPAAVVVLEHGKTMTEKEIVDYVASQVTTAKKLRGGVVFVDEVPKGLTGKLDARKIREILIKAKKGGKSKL
# Sequence of Albumin (Bos taurus) (P02769 whole entry, looked up): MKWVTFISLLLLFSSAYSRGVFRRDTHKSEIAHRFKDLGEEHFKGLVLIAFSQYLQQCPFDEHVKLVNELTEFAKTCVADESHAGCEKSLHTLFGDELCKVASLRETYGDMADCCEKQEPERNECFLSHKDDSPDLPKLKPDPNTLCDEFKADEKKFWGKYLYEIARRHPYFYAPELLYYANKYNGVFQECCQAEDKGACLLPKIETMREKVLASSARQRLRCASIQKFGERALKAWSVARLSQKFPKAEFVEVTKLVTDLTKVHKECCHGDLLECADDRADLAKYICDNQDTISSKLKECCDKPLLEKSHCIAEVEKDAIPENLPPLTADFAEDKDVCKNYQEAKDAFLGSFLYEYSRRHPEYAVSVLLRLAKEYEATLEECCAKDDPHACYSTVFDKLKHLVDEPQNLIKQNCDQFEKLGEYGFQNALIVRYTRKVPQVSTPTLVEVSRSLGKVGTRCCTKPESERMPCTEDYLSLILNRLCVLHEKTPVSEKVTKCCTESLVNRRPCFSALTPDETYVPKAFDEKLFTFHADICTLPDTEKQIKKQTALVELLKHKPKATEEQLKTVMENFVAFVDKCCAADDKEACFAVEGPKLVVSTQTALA
# Sequence of Focal adhesion kinase 1 (Homo sapiens) (Q05397 whole entry, looked up): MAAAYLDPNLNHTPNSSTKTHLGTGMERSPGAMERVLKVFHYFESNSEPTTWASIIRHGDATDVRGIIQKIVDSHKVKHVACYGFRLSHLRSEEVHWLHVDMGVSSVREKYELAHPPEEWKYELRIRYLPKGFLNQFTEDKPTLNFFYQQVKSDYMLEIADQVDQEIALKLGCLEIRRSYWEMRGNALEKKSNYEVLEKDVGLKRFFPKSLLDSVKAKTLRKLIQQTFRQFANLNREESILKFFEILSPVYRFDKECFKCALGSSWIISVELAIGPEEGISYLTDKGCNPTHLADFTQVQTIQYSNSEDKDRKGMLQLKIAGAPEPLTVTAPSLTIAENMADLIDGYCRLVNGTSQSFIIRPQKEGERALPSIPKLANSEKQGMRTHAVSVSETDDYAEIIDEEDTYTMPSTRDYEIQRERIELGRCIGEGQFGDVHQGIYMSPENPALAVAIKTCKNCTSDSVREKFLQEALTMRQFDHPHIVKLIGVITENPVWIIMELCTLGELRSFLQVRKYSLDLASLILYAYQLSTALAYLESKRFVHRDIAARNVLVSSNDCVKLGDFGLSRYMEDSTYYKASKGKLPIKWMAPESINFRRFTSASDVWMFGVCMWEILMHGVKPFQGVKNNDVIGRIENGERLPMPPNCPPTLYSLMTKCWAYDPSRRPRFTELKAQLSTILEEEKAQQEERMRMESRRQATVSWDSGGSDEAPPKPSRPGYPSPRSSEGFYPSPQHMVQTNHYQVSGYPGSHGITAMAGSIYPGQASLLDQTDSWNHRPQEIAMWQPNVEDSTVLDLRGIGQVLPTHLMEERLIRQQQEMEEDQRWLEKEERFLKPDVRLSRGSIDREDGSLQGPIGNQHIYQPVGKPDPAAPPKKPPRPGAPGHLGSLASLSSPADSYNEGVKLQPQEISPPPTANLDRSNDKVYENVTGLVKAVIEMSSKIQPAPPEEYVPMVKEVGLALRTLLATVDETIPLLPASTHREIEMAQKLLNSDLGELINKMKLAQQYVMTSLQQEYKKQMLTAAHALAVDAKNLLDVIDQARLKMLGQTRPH
# Sequence of Concanavalin-A (Canavalia ensiformis) (P02866 whole entry, looked up): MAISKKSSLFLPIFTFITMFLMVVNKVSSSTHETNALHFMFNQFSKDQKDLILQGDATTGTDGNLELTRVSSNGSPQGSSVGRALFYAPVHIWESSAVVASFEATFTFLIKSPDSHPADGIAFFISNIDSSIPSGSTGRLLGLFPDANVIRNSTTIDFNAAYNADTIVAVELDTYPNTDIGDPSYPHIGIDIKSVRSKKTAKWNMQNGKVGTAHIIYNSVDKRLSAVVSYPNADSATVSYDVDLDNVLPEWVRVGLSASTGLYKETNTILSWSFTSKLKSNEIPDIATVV
# Sequence of Fibroblast growth factor 2 (Homo sapiens) (P09038 whole entry, looked up): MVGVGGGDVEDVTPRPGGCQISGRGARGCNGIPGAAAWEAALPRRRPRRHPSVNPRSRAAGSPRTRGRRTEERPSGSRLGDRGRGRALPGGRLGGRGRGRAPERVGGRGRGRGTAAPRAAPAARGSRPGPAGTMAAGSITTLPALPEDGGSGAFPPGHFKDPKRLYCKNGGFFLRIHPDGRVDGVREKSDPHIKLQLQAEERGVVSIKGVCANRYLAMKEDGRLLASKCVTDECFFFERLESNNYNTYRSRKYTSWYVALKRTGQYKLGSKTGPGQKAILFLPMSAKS
# Sequence of Follistatin (Homo sapiens) (P19883 whole entry, looked up): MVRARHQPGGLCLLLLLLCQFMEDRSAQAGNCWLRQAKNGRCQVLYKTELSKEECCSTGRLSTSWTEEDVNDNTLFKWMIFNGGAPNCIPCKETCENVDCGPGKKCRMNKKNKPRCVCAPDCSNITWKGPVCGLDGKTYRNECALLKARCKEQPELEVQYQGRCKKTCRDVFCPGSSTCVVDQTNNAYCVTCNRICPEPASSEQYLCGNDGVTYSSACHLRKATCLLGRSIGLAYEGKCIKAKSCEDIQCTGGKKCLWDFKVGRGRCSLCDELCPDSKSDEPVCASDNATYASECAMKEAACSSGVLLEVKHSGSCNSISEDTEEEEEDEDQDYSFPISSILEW
Compound,composite z-score (Albumin (Bos taurus)),composite Z-score [1],composite z-score [2],composite z-score [3],composite z-score [4],composite z-score [5],composite z-score [6],composite z-score (Sam68 (KHDRBS1)),composite z-score [7],composite z-score [8],composite z-score [9],composite z-score [10],composite z-score [11],composite z-score [12],composite z-score [13],composite z-score [14],z-score [15],composite z-score (Lefty1),composite z-score [16],z-score [17]
O=C1OCCC=C[C@H]2OC34C=CCN(c5ccc(Cl)cc5)C(=O)[C@H]3N(CCCCCO)C(=O)[C@@H]4C12 (stereo not given in full),0.772,0.728 (inactive),-0.0663,-0.0714,0.873,0.848,0.281,0.25,-0.27,-1.21,3.41,-0.457,-0.226,-0.929,-0.514,-0.297,2.6,-0.314,-0.21,-1.31 (inactive)
COC(=O)[C@]1(CCS(=O)(=O)c2ccccc2)N=C(c2ccc(OCCCO)cc2)O[C@@H]1c1ccccc1CN=[N+]=[N-],-0.453,-0.139 (inactive),0.0357,0.062,0.416,1.95,0.472,1.29,-0.0531,0.848,1.15,1.23,1.34,0.954,1.35,0.807,0.332,0.293,0.528,-0.587 (inactive)
C=CC[C@@]12N=C(c3ccc(OCCCO)cc3)O[C@@H]1c1ccccc1N(CCS(=O)(=O)c1ccccc1)C2=O,0.873,-0.32 (inactive),0.0692,-0.16,0.724,1.78,0.551,1.31,0.992,1.17,0.954,1.22,0.87,0.944,1.3,1.55,0.699,0.51,0.961,-12.1 (active)
O=C1NC(=O)C2C1C=CC(C(O)c1ccc3c(c1)OCO3)N2Nc1ccccn1 (stereo not given),0.939,0.246 (inactive),-0.0324,-0.12,0.555,2.99,0.183,0.153,0.704,0.667,0.942,0.256,0.0543,0.646,1.32,0.133,0.992,0.146,1.01,-0.716 (inactive)
NC(=O)NCC#Cc1ccc2c(c1)[C@]1(C(=O)N2)[C@H](C(=O)O)[C@H]2C(=O)O[C@H](c3ccccc3)[C@H](c3ccccc3)N2[C@@H]1c1ccccc1OCCO,0.501,0.434 (inactive),0.199,0.0505,0.372,0.329,-0.0878,0.685,0.915,1.11,1.18,0.866,0.129,0.809,1.03,0.836,0.246,1.2,1.16,-4.72 (inactive)
CCOC(=CC(=O)OC)CC(O)c1cccc(Cl)c1 (stereo not given),0.451,-0.114 (inactive),-0.17,-0.176,0.606,1.47,0.49,0.505,-1.42,0.0032,1.83,1.15,0.702,-0.76,-0.23,-0.745,1.32,-0.417,1.22,-0.135 (inactive)
C#CCNC(=O)[C@H](Cc1ccccc1)NC(=O)[C@@H](N=[N+]=[N-])C(C)C,0.51,-0.197 (inactive),-0.0431,-0.134,0.179,0.88,0.0338,1.01,0.747,0.584,0.141,0.873,0.146,0.694,0.127,0.524,0.332,0.343,0.349,-0.66 (inactive)
O=C(O)[C@H]1C[C@H]2C(=O)N3CCC[C@H]3C(=O)N2[C@H]1c1cccc(OCCO)c1,-0.698,0.223 (inactive),-0.124,-0.115,0.525,1.21,-0.332,0.833,0.996,0.942,2.79,0.658,-0.525,0.0871,1.32,0.871,1.95,0.232,0.227,-1.97 (inactive)
C=CC[C@@]1(C(=O)O)N=C(c2ccc(OCCCO)cc2)O[C@@H]1c1ccccc1,0.771,1.76 (inactive),-0.293,0.247,0.527,2.71,0.724,0.732,-0.713,-0.587,3.53,1.15,0.3,-0.184,-0.759,-0.893,0.959,-0.726,1.27,-0.171 (inactive)
C=CCC(OC(C)=O)[C@@H]1[C@@H](N(Cc2ccc(-c3ccccc3)cc2)C(=O)c2cccc3ccccc23)c2cc(OCCCO)ccc2N1C(=O)Cc1ccc2ccccc2c1 (stereo not given in full),0.413,-0.277 (inactive),-0.0345,-0.0891,-0.0417,0.321,0.194,-0.35,-0.133,-0.353,0.23,-0.0083,-0.0525,-0.545,0.295,-0.327,0.31,0.191,0.605,-0.105 (inactive)
CC(C)c1ccc(NN2C(C(O)c3ccco3)C=CC3C(=O)N(c4ccccc4)C(=O)C32)cc1 (stereo not given),0.488,0.204 (inactive),0.133,0.124,0.762,2.18,0.219,1.14,-0.394,1.17,1.26,1.22,1.14,0.995,1.26,0.0324,0.222,0.634,1.32,-1.29 (inactive)
